Legend:
Assay in all cases: DAPPL (digital affinity profiling via proximity ligation, sequencing); 10 mM Tris-HCl pH 7.5, 50 mM NaCl, 1 mM DTT, 4% glycerol, room temperature, 30 min; GST-TFs on glutathione beads, 16-mer random dsDNA library, 0.1% formaldehyde crosslink after washing; high values mean tight binding
Conditions in all cases: protein: recombinant; tags: N-terminal GST; dsDNA, one strand shown
FLI1 = target: T1, FLI1 (Homo sapiens, UniProt Q01543 1-452)
T1 sequence: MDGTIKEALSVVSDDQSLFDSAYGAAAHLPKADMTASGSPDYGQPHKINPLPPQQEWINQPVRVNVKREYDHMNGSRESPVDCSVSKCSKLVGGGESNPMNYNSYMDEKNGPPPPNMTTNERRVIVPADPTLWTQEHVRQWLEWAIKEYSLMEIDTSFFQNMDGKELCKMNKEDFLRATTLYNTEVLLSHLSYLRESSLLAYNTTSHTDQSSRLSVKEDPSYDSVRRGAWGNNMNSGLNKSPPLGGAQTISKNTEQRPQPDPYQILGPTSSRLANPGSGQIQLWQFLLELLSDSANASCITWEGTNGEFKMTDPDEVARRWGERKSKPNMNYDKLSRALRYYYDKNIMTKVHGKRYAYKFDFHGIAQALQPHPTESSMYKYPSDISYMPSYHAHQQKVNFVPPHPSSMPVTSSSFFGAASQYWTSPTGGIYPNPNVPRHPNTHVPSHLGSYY
In short: (§1)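 The binding signal reported is, for every hexamer, its read frequency for a factor over its read frequency for the tag-only sample. Reads came from pools of yeast-expressed, GST-fused human transcription factors on glutathione beads, barcoded with DNA and mixed with that sample, which were incubated with 200 nmole of a random double-stranded 16-mer DNA library in Tris/NaCl/DTT/glycerol buffer at room temperature for 30 min. After washing, the pools were crosslinked with 0.1% formaldehyde, proximity-ligated with BsaI/T4 ligase for 1 h at 37 °C, PCR-amplified and sequenced on an Illumina NextSeq500.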

ELK1 = target: T2, ELK1 (Homo sapiens, UniProt P19419 1-428)
T2 sequence: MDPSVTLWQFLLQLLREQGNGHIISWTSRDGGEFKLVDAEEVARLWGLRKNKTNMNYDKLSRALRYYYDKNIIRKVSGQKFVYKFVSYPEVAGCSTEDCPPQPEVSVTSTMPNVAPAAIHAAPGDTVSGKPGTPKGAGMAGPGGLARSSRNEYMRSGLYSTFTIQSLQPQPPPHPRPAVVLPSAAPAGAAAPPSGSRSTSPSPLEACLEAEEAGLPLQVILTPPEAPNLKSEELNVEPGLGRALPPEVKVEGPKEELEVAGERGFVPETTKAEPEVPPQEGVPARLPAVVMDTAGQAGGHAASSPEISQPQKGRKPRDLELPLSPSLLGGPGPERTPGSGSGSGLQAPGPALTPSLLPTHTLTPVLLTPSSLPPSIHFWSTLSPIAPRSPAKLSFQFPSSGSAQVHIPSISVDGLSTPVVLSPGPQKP
In short: as §1

GABPA = target: T3, GABPA (Homo sapiens, UniProt Q06546 1-454)
T3 sequence: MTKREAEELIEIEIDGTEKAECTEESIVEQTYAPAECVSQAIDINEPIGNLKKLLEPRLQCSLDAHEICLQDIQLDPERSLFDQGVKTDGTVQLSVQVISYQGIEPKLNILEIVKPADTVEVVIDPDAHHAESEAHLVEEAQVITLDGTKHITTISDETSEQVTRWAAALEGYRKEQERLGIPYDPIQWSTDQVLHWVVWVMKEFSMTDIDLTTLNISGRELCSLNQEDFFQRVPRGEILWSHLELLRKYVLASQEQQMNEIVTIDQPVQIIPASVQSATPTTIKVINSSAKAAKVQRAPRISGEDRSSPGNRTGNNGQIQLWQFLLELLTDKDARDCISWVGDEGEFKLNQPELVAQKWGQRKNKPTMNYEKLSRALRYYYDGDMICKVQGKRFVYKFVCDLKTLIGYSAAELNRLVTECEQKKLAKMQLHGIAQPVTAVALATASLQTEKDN
In short: as §1

ERG = target: T4, ERG (Homo sapiens, UniProt P11308 1-479)
T4 sequence: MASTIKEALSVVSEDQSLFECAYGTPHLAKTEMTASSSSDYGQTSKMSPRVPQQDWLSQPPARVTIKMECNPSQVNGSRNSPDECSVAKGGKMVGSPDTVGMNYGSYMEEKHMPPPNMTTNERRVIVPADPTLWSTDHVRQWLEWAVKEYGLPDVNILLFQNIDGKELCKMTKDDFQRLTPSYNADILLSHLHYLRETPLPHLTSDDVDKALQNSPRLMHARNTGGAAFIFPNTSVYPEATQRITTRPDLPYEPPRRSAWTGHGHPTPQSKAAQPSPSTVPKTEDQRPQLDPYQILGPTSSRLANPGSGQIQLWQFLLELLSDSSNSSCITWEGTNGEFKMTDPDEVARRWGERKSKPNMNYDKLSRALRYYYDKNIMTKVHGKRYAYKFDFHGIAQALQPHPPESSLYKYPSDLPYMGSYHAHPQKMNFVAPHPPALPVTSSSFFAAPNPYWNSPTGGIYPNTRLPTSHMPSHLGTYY
In short: as §1

ELF1 = ELF1 (Homo sapiens, UniProt P32519 1-619)
In short: as §1

EHF = target: T5, EHF (Homo sapiens, UniProt Q9NZC4 1-300)
T5 sequence: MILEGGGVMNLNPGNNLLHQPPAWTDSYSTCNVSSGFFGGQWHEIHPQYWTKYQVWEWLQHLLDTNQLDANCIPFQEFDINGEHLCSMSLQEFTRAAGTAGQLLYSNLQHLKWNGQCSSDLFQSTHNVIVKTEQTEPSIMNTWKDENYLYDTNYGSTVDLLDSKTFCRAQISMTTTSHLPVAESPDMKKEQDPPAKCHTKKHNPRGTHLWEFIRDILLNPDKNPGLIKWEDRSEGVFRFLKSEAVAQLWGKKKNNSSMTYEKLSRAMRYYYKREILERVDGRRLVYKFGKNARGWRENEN
In short: as §1

SPI1 = SPI1 (Homo sapiens, UniProt P17947 1-270)
In short: as §1

SPIB = SPIB (Homo sapiens, UniProt Q01892 1-262)
In short: as §1

ELK3 = target: T6, ELK3 (Homo sapiens, UniProt P41970 1-407)
T6 sequence: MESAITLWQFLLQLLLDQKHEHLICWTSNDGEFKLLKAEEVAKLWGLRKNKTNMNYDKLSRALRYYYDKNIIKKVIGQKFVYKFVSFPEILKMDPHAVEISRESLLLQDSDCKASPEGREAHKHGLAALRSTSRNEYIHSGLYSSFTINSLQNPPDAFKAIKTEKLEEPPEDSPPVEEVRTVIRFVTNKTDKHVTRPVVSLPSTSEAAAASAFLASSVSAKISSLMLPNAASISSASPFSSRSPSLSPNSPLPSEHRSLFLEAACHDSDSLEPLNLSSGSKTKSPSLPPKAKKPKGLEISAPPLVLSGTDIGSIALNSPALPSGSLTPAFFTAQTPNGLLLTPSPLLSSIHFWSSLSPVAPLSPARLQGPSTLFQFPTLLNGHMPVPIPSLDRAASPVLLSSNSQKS
In short: as §1

ELF1, sequence (P32519 whole entry): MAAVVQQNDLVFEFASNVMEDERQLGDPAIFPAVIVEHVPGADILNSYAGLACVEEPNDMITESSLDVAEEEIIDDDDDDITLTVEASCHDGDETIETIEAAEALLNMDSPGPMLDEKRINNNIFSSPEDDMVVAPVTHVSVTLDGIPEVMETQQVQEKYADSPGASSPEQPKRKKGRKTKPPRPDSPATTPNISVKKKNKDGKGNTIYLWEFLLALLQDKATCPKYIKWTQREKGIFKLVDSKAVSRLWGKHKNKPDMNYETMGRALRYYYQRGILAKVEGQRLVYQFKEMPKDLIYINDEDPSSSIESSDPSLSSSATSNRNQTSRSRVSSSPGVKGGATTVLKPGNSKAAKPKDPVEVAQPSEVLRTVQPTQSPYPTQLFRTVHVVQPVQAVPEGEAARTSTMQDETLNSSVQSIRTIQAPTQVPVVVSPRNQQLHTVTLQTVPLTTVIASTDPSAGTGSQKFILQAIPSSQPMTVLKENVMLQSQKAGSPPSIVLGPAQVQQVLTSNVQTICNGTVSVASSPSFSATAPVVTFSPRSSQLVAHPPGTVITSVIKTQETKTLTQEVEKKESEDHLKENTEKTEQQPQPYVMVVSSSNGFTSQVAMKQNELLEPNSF
SPIB, sequence (Q01892 whole entry): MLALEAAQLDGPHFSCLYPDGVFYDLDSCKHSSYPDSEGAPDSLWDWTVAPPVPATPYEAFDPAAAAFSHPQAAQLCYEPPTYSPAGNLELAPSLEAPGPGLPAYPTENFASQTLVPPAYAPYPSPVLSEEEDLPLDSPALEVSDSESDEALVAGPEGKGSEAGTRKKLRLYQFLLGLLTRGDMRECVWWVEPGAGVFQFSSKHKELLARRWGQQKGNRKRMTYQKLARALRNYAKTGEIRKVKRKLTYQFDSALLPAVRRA

| Sequence | binding signal (FLI1) | binding signal (ELK1) | binding signal (GABPA) | binding signal (ERG) | binding signal (ELF1) | binding signal (EHF) | binding signal (SPI1) | binding signal (SPIB) | binding signal (ELK3) |
| --- | --- | --- | --- | --- | --- | --- | --- | --- | --- |
| TTATTT | 1.4 fold enrichment (6-mer frequency, TF over GST control) | 1.42 fold enrichment (6-mer frequency, TF over GST control) | 1.33 fold enrichment (6-mer frequency, TF over GST control) | 1.44 fold enrichment (6-mer frequency, TF over GST control) | 1.3 fold enrichment (6-mer frequency, TF over GST control) | 1.35 fold enrichment (6-mer frequency, TF over GST control) | 1.44 fold enrichment (6-mer frequency, TF over GST control) | 1.37 fold enrichment (6-mer frequency, TF over GST control) | 1.33 fold enrichment (6-mer frequency, TF over GST control) |
| ATCGAT | 1.16 fold enrichment (6-mer frequency, TF over GST control) | 1.1 fold enrichment (6-mer frequency, TF over GST control) | 1.19 fold enrichment (6-mer frequency, TF over GST control) | 1.15 fold enrichment (6-mer frequency, TF over GST control) | 1.15 fold enrichment (6-mer frequency, TF over GST control) | 1.19 fold enrichment (6-mer frequency, TF over GST control) | 1.21 fold enrichment (6-mer frequency, TF over GST control) | 1.12 fold enrichment (6-mer frequency, TF over GST control) | 1.1 fold enrichment (6-mer frequency, TF over GST control) |
| GTCCTA | 1.15 fold enrichment (6-mer frequency, TF over GST control) | 1.19 fold enrichment (6-mer frequency, TF over GST control) | 1.22 fold enrichment (6-mer frequency, TF over GST control) | 1.14 fold enrichment (6-mer frequency, TF over GST control) | 1.12 fold enrichment (6-mer frequency, TF over GST control) | 1.16 fold enrichment (6-mer frequency, TF over GST control) | 1.16 fold enrichment (6-mer frequency, TF over GST control) | 1.18 fold enrichment (6-mer frequency, TF over GST control) | 1.12 fold enrichment (6-mer frequency, TF over GST control) |
| ACATGC | 1.31 fold enrichment (6-mer frequency, TF over GST control) | 1.2 fold enrichment (6-mer frequency, TF over GST control) | 1.33 fold enrichment (6-mer frequency, TF over GST control) | 1.24 fold enrichment (6-mer frequency, TF over GST control) | 1.36 fold enrichment (6-mer frequency, TF over GST control) | 1.24 fold enrichment (6-mer frequency, TF over GST control) | 1.19 fold enrichment (6-mer frequency, TF over GST control) | 1.2 fold enrichment (6-mer frequency, TF over GST control) | 1.34 fold enrichment (6-mer frequency, TF over GST control) |
| AAAACG | 1.13 fold enrichment (6-mer frequency, TF over GST control) | 1.19 fold enrichment (6-mer frequency, TF over GST control) | 1.14 fold enrichment (6-mer frequency, TF over GST control) | 1.21 fold enrichment (6-mer frequency, TF over GST control) | 1.16 fold enrichment (6-mer frequency, TF over GST control) | 1.17 fold enrichment (6-mer frequency, TF over GST control) | 1.43 fold enrichment (6-mer frequency, TF over GST control) | 1.11 fold enrichment (6-mer frequency, TF over GST control) | 1.14 fold enrichment (6-mer frequency, TF over GST control) |
| CCGATA | 1.16 fold enrichment (6-mer frequency, TF over GST control) | 1.13 fold enrichment (6-mer frequency, TF over GST control) | 1.14 fold enrichment (6-mer frequency, TF over GST control) | 1.14 fold enrichment (6-mer frequency, TF over GST control) | 1.17 fold enrichment (6-mer frequency, TF over GST control) | 1.18 fold enrichment (6-mer frequency, TF over GST control) | 1.09 fold enrichment (6-mer frequency, TF over GST control) | 1.03 fold enrichment (6-mer frequency, TF over GST control) | 1.14 fold enrichment (6-mer frequency, TF over GST control) |
| CTAATG | 1.34 fold enrichment (6-mer frequency, TF over GST control) | 1.22 fold enrichment (6-mer frequency, TF over GST control) | 1.26 fold enrichment (6-mer frequency, TF over GST control) | 1.18 fold enrichment (6-mer frequency, TF over GST control) | 1.23 fold enrichment (6-mer frequency, TF over GST control) | 1.28 fold enrichment (6-mer frequency, TF over GST control) | 1.26 fold enrichment (6-mer frequency, TF over GST control) | 1.26 fold enrichment (6-mer frequency, TF over GST control) | 1.46 fold enrichment (6-mer frequency, TF over GST control) |
| CCGGCT | 1.75 fold enrichment (6-mer frequency, TF over GST control) | 1.62 fold enrichment (6-mer frequency, TF over GST control) | 1.65 fold enrichment (6-mer frequency, TF over GST control) | 1.74 fold enrichment (6-mer frequency, TF over GST control) | 1.68 fold enrichment (6-mer frequency, TF over GST control) | 1.77 fold enrichment (6-mer frequency, TF over GST control) | 1.73 fold enrichment (6-mer frequency, TF over GST control) | 1.91 fold enrichment (6-mer frequency, TF over GST control) | 1.62 fold enrichment (6-mer frequency, TF over GST control) |

Reference: PMC7862700, “An all-to-all approach to the identification of sequence-specific readers for epigenetic DNA modifications on cytosine”
